Source: PubChem BioAssay (Tox21)
Results filed as inconclusive are left out. Activity calls are given as the source filed them. Unless noted, the call rests on the fitted dose curve.

Experiments:
[1] = Nuclear factor erythroid 2-related factor 2/antioxidant responsive element (Nrf2/ARE) small molecule agonists: qHTS cell viability counter screen in human keratinocytes (AID 1919968; active means well fitted curve in the direction sought with a large enough effect in the repeat runs; an effect the other way counts as inactive or inconclusive; further: nearly all actives have a fitted effect of over 55% in size; further: potency means the concentration at half of the fitted maximal effect)
Outline: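 Viability counter-screen: KeratinoSens reporter cells, DMSO-delivered compounds, 23 h at 37 C, CellTiter-Fluor fluorescence.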

[2] = Nuclear factor erythroid 2-related factor 2/antioxidant responsive element (Nrf2/ARE) small molecule agonists: luciferase reporter gene qHTS assay in human keratinocytes (AID 1919969); further: nearly all actives have a fitted effect of over 35% in size
[3] = target: Gonadotropin-releasing hormone receptor (Homo sapiens) (UniProt P30968); test: Human gonadotropin-releasing hormone receptor (GnRHR) small molecule agonists, calcium flux assay in GnRHR-HEK293 cells (AID 1920063); further: nearly all actives have a fitted effect of over 35% in size
Sequence of Gonadotropin-releasing hormone receptor (Homo sapiens) (P30968 whole entry, looked up): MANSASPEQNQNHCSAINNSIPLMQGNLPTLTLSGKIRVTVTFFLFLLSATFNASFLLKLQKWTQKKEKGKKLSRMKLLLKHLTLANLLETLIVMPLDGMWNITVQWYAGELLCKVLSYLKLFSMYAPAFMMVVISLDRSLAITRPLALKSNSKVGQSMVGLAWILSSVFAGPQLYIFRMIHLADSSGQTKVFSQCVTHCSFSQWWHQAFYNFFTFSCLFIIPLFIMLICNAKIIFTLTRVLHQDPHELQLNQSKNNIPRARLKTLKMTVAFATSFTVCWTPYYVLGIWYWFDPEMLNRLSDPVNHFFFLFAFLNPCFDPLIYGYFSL
Outline: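 Tox21-format agonist screen using human GnRHR-expressing HEK293 cells and a fluorescent calcium dye; kinetic 3-min fluorescence reading after compound addition, 15-point concentration series run in triplicate.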

[4] = target: KiSS-1 receptor (Homo sapiens) (UniProt Q969F8); test: Human kisspeptin (KISS1R) small molecule agonists, calcium flux assay in KISS1R-HEK293 cells (AID 1920064; active means well fitted curve in the direction sought with a large enough effect in the repeat runs; an effect the other way counts as inactive or inconclusive)
Sequence of KiSS-1 receptor (Homo sapiens) (Q969F8 whole entry, looked up): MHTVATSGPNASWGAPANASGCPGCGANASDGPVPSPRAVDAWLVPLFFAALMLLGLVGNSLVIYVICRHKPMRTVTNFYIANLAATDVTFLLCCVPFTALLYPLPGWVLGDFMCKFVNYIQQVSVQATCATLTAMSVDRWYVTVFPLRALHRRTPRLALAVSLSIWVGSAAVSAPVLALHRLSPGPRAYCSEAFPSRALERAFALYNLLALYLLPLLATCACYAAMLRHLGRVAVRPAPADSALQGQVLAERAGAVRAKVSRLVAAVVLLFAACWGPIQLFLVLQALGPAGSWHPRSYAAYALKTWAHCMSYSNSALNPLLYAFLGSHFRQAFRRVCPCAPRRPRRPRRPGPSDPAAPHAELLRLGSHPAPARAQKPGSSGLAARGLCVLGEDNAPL
Outline: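 Intracellular calcium mobilization in KISS1R-HEK293 cells was recorded by fluorescence (Ex/Em 480/540) for 3 min following compound addition to cells pre-loaded 1 h with calcium dye.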

[5] = G protein-coupled receptor (GPCR) small molecule agonists, calcium flux assay: HEK293 wild type cell line counter screen (AID 1920065)
Outline: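 In this agonist-mode screen, ATP is the positive control and DMSO the vehicle. Cells grow 18 h before a 1 h dye incubation at 37 C; signal is taken at Ex/Em 480/540 over 3 min.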

[6] = p53 small molecule agonists, cell-based qHTS assay with human liver microsomes: qHTS cell viability counter screen (AID 1963579); further: nearly all actives have a fitted effect of over 45% in size
Outline: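 Cytotoxicity counter screen: p53RE-bla, 4,000 cells/well; 5 h settle, 37 C/5% CO2; cpd + HLM 0.5 mg/mL + NADPH 0.5 mg/mL (final); 16 h, 37 C; CellTiter-Glo, 30 min RT, luminescence.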

[7] = p53 small molecule agonists, cell-based qHTS assay with rat liver microsomes: qHTS cell viability counter screen (AID 1963580); further: nearly all actives have a fitted effect of over 45% in size
Outline: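 HCT-116 p53RE-bla, 4,000 cells/well, 5 h pre-incubation; cpd + rat liver microsomes 0.5 mg/mL + NADPH 0.5 mg/mL (final); 16 h, 37 C; CellTiter-Glo, 30 min RT; luminescence.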

[8] = target: 5-hydroxytryptamine receptor 2A (Homo sapiens) (UniProt P28223); test: 5-hydroxytryptamine receptor 2A (HTR2A) small molecule antagonists, cell-based qHTS assay (AID 1963586); further: nearly all actives have a fitted effect of over 45% in size; further: potency means the concentration at half of the fitted maximal effect
Sequence of 5-hydroxytryptamine receptor 2A (Homo sapiens) (P28223 whole entry, looked up): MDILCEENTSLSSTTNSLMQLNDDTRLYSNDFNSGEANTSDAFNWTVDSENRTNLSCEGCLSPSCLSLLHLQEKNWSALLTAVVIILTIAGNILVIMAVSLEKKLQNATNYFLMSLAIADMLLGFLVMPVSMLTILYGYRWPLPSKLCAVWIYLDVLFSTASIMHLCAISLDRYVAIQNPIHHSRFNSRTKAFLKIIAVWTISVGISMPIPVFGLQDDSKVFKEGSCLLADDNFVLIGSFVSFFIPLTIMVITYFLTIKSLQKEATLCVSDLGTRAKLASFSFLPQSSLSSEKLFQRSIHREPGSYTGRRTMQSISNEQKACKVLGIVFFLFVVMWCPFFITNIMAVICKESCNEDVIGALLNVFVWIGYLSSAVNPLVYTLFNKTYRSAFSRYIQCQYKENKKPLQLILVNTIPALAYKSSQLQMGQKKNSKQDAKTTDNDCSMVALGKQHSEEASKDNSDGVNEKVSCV
Outline: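 Antagonist-mode intracellular calcium assay: DOI (4 nM) added after 5 min compound pre-incubation at room temperature to dye-loaded HTR2A-CHO cells. Fluorescence followed for 3 min, sampled every second.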

[9] = target: 5-hydroxytryptamine receptor 2A (Homo sapiens) (UniProt P28223); test: 5-hydroxytryptamine receptor 2A (HTR2A) small molecule agonists, cell-based qHTS assay (AID 1963587); further: nearly all actives have a fitted effect of over 30% in size
Outline: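 Kinetic calcium-flux fluorescence (2 min, 1 sec intervals) after compound addition in agonist mode. HTR2A-CHO cells were cultured 18 h, then dye-loaded 1 h at 37 C.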

[10] = target: Muscarinic acetylcholine receptor M1 (Homo sapiens) (UniProt P11229); test: Cholinergic receptor muscarinic 1 (CHRM1) small molecule antagonists, cell-based qHTS assay (AID 1963588); further: nearly all actives have a fitted effect of over 40% in size
Sequence of Muscarinic acetylcholine receptor M1 (Homo sapiens) (P11229 whole entry, looked up): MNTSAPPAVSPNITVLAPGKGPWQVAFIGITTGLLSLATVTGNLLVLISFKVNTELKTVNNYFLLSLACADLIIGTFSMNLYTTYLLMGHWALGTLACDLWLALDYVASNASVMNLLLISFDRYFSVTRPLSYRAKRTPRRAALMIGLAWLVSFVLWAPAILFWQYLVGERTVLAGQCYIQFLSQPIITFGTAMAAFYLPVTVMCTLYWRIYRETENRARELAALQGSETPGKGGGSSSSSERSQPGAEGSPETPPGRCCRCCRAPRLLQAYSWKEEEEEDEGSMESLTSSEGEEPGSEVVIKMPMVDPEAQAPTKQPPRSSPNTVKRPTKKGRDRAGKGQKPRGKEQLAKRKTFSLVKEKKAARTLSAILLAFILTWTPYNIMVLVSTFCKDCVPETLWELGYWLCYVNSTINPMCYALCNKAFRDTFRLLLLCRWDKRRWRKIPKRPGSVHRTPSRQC
Outline: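 CHRM1-CHO calcium-flux assay, antagonist mode. Cells were seeded 18 h, dye-loaded 1 h at 37 C and given compound for 5 min at RT, then acetylcholine was added at 50nM. FDSS fluorescence was read 3 min; 15 concentrations, three runs.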

[11] = target: Muscarinic acetylcholine receptor M1 (Homo sapiens) (UniProt P11229); test: Cholinergic receptor muscarinic 1 (CHRM1) small molecule agonists, cell-based qHTS assay (AID 1963589); further: nearly all actives have a fitted effect of over 35% in size
Outline: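 Stable CHRM1-CHO cells (human receptor) were incubated 18 h, dye-loaded for 1 h at 37 C and exposed to test compounds for agonist activity, with calcium-dependent fluorescence followed kinetically.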

[12] = cAMP Responsive Elements (CRE) small molecule agonists, cell-based qHTS assay (AID 1963590)
Outline: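 FRET-based beta-lactamase readout (LiveBLAzer B/G, 2 h RT) quantified CRE activation in HEK 293T CRE-bla cells after 3 h treatment with DMSO-dissolved compounds.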

[13] = target: Beta-2 adrenergic receptor (Homo sapiens) (UniProt P07550); test: Adrenergic beta2 receptor (ADRB2) small molecule antagonists, cell-based qHTS assay (AID 1963592); further: series mostly up to about 92 µM; nearly all actives have a fitted effect of over 50% in size
Sequence of Beta-2 adrenergic receptor (Homo sapiens) (P07550 whole entry, looked up): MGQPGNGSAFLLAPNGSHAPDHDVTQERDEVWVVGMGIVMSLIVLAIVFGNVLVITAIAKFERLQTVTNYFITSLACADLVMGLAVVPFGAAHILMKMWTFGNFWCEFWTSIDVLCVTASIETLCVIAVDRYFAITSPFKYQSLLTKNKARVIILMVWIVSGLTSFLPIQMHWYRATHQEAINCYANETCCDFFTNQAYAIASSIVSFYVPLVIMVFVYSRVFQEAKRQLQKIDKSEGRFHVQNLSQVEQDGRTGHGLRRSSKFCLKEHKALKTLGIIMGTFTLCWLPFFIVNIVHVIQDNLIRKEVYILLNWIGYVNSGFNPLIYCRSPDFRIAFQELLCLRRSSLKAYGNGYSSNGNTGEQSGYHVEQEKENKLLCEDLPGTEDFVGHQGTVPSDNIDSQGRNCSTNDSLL
Outline: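 Cells (CHO, stable ADRB2 overexpression) incubated 18-20hr at 37C; compounds added from DMSO; agonist mix (1nM isoproterenol, 100uM IBMX, 25uM Ro-20-1724) added; 0.5hr RT; d2-cAMP and anti-cAMP-cryptate added; 1hr RT; 665/615 nm read.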

[14] = target: D(2) dopamine receptor (Homo sapiens) (UniProt P14416); test: Dopamine D2 receptor (DRD2) small molecule agonists, cell-based qHTS assay (AID 1963594); further: nearly all actives have a fitted effect of over 35% in size
Sequence of D(2) dopamine receptor (Homo sapiens) (P14416 whole entry, looked up): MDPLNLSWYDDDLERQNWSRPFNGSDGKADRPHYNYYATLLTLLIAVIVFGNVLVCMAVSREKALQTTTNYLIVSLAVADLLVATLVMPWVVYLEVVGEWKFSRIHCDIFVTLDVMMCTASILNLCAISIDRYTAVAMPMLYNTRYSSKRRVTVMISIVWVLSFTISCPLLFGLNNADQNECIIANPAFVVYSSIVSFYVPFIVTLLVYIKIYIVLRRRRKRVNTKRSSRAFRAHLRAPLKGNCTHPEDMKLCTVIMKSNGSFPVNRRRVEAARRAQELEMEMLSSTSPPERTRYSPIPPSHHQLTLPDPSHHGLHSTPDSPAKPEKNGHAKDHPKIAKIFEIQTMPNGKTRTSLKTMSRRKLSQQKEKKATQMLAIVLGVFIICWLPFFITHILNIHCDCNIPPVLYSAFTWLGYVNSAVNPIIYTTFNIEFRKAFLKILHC
Outline: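 cAMP accumulation in DRD2-HEK293 cells measured by HTRF after 1 h detection; compounds added 10 min before NKH477 (200nM […]) forskolin-analogue stimulation, 30 min at room temperature, with Ro20-1724 present at 0.1 mM final.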

[15] = target: D(2) dopamine receptor (Homo sapiens) (UniProt P14416); test: Dopamine D2 receptor (DRD2) small molecule antagonists, cell-based qHTS assay (AID 1963595; active means well fitted inhibition curve with a large enough effect in the signal ratio in the repeat runs, with a control signal flat; the % refers to the signal ratio; further: potency means the concentration at half of the fitted maximal effect)
Outline: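 Stable D2 receptor HEK293 line, 24 h after seeding. Compound preincubated 10 min, then quinpirole (12 nM) with forskolin analogue NKH477 (200 nM), 30 min, room temperature. Detection by time-resolved FRET of cAMP.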

[16] = cAMP Responsive Elements (CRE) small molecule antagonists, cell-based qHTS assay (AID 1963591; active means well fitted inhibition curve with a large enough effect in the signal ratio in the repeat runs, not every such curve was filed as active; the % refers to the signal ratio)
Outline: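 qHTS in CRE-bla HEK 293T cells: compound in DMSO, then 0.25 uM NKH477 (final), 3 h at 37 °C/5% CO2; beta-lactamase FRET read-out after 2 h substrate incubation.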

[17] = target: Beta-2 adrenergic receptor (Homo sapiens) (UniProt P07550); test: Adrenergic beta2 receptor (ADRB2) small molecule agonists, cell-based qHTS assay (AID 1963593);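 further: CHO cells stably overexpressing human ADRB2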
Outline: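 CHO cells stably over-expressing ADRB2 were plated overnight at 37C, then dosed with compounds plus a stimulation mix containing 100uM IBMX and 25uM Ro-20-1724 for 0.5hr at room temperature. cAMP was measured by HTRF competition, 1hr.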

[18] = p53 small molecule agonists, cell-based qHTS assay: qHTS cell viability counter screen (AID 1963581); further: nearly all actives have a fitted effect of over 45% in size
Outline: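 Compounds are pinned onto HCT-116 p53RE-bla cells and left 16 h at 37 C. Following the reporter FRET read, ATP is quantified by CellTiter-Glo luminescence after 30 min at room temperature.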

Measured: Potency

C=CCc1cc(S(=O)(=O)c2ccc(O)c(CC=C)c2)ccc1O
active: [1] 61.1 µM
not listed: [16] | [17] | [18]
inactive: all other assays above

CCCCNCC
not listed: [10] | [13] | [17] | [18]
inactive: all other assays above

CCCCNc1ccc(C(=O)OCCOCCOCCOCCOCCOCCOCCOCCOCCOC)cc1
not listed: [18]
inactive: all other assays above

CCC(=O)c1ccc2c(c1)N(CCCN(C)C)c1ccccc1S2
active: [8] 130 nM | [15] 531 nM
not listed: [9] | [10] | [17] | [18]
inactive: all other assays above

CCCCN1C[C@H](O)[C@@H](O)[C@H](O)[C@H]1CO
not listed: [10] | [18]
inactive: all other assays above

C[C@@H](Oc1ccc(CNC(=O)c2cccnc2Oc2ccc3c(c2)OCO3)c(F)c1)C(=O)O
not listed: [16] | [17] | [18]
inactive: all other assays above

O=S(=O)(O)c1cc(O)c2ccc(Nc3ccccc3)cc2c1
not listed: [10] | [11] | [17] | [18]
inactive: all other assays above

CCOc1ccc(C(=O)OCCN(CC)CC)cc1
not listed: [7] | [14]
inactive: all other assays above

COC(C)(C)OC
not listed: [7] | [15] | [17]
inactive: all other assays above
